Source: PubChem BioAssay
Pf Dd2 inh – Plasmodium falciparum Dd2 growth inhibition; P. falciparum Dd2 growth, SYBR Green, 72 h; Potency, µM (titrated, usually from 28.9 µM), actives largely listed as inhibitors; 120,000 tested, 4.3% active; active = well fitted inhibition curve with a large enough effect; note: nearly all actives have a fitted effect of over 65% in size
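Infected erythrocytes (Dd2, 0.3% parasitemia, 2.5% hematocrit final) are added to compound in RPMI-1640/Albumax II medium, grown 72 h at 37C in low oxygen, then lysed with saponin/Triton-X containing SYBR Green and read by fluorescence.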
Numbers stand for hits; . = inactive; [ ] = another dose, or the depositor's remark. The entries come from a sample that favours hits as a whole.

SMILES	Pf Dd2 inh
CCc1nc2c(c(-c3ccc(Cl)cc3)n1)CN(Cc1ccc(OC)cc1)CC2	11.2µM
CCCCNc1oc(-c2ccc(COc3ccccc3C)o2)nc1C#N	11.2µM
CC(=O)N1CCN(C(=O)C[C@@H]2C[C@@H](C(C)C)[C@H](CC#N)C=C2C)CC1	.
CN(CC(=O)NCC1CCN(c2cnn(C)c(=O)c2)C1)C1CCNCC1 (stereo not drawn)	.
CCc1nc2c(c(-c3ccc(Cl)cc3)n1)CN(C(C)=O)CC2	.
O=C(c1nc(-c2ccccc2)c2ccccn12)N1CCOCC1	.
Cc1ccc(Cl)cc1N1CCN(C(=O)C2CCCN(Cc3nc(-c4cccc(Cl)c4)oc3C)C2)CC1 (stereo not drawn)	.
COC1CCC12CCN(C(=O)c1sc(C)nc1C)CC2 (stereo not drawn)	.
COc1ccc(C2Cn3nnc(-c4noc(-c5ccc(C)cc5)n4)c3CO2)cc1 (stereo not drawn)	.
COc1cc(NC(=O)CSc2c3c(nc4ccccc24)CCC3)cc(OC)c1OC	.
Clc1ccc(CN2CCc3nc(N4CCN(c5ccccn5)CC4)ncc3C2)cc1	.
Cc1nc(CC2CCN(C(=O)Cc3ccccc3)CC2)n[nH]1	.
O=C(Nc1ccc(F)cc1)c1csc2c1CCCCC2	.
CN1CCN(c2ccc3nnc(-c4cc(C(=O)N(C)Cc5ccccc5)ccn4)n3n2)CC1	.
Cc1noc([C@@H](C)NC(=O)C2CCCC2)c1C(=O)O	.
O=C(O)c1cc(-n2c(/C=C\c3ccc(F)cc3)nc3ccccc3c2=O)ccc1Cl	.
CCn1cc(S(=O)(=O)N2CCC(Cc3nc(-c4cccnc4)n[nH]3)C2)cn1 (stereo not drawn)	.
COc1ccc(F)c(CN2CCCC(O)(CN3CCCCC3)C2=O)c1 (stereo not drawn)	.
NCCCCC(=O)N1CCOc2c(O)cc(-c3csc4ccccc34)cc2C1	5µM
O=c1n(-c2ccncc2)nc2n1CCN(Cc1ccccc1)C2	.
Cc1cc(C)nc(NS(=O)(=O)c2ccc(NC(=O)COc3ccc(Cl)cc3C)cc2)n1	.
COc1ccc(CN2C[C@@H](C(N)=O)[C@H](c3nc(C)no3)C2)c(Cl)c1OC	.
Cc1ccc(C(C)NC(=O)CNC23CC4CC(CC(C4)C2)C3)cc1 (stereo not drawn)	6.3µM
COc1cc(NC(=O)Cn2cccc2-c2nc(-c3ccc(F)cc3)no2)cc(OC)c1OC	.
Cc1nc(-c2c3n(c(=O)n(CC(=O)Nc4ccc(Cl)cc4)c2=O)CCCC3)no1	.
SMILES	Pf Dd2 inh
Cc1ccc(C2Cn3nnc(C(=O)N4CCC(C(=O)Nc5ccc(F)c(Cl)c5)CC4)c3CO2)cc1 (stereo not drawn)	.
CN1C(=O)C2(CCN(Cc3ccc(F)cc3)C2)c2ccccc21 (stereo not drawn)	13µM
Cc1cc(C)c2c(=O)cc(C(=O)Nc3sc4c(c3C(=O)NCc3cccnc3)CCCC4)oc2c1	.
CC(CNC(=O)Cn1c(-c2cccs2)cc2ccccc21)c1ccccc1 (stereo not drawn)	11µM
Cc1cn2nnc(C(=O)NCCCc3ccccc3)c2c(=O)[nH]1	.
COc1ccc2nc([C@H]3CCN(Cc4ccc(C(=O)O)cc4)C3)[nH]c2c1	.
Cc1ccsc1C(=O)N1CCC(c2n[nH]c(=O)n2Cc2ccc(F)cc2)CC1	.
CCCc1cc(C(=O)N2CCC(=O)N(Cc3ccccc3)C(CC)C2)ccn1 (stereo not drawn)	.
O=C(c1ccccc1Cl)N1CCC(N2CCCCCC2=O)CC1	.
O=C1CCC(CCC(=O)N2CCCC2c2ccc(F)cc2)(Cc2cccc3ccccc23)N1 (stereo not drawn)	.
Cc1ccc(C)c(N2CCN(S(=O)(=O)c3ccc4[nH]c5c(c4c3)CCCCC5)CC2)c1	8.91µM
Cc1cn2nc(C(=O)Nc3ccc4c(c3)OCCO4)cc2c(N2CCSCC2)n1	.
COc1ccccc1C(=O)NC1CCN(c2cnn(CC3CC3)c(=O)c2)CC1	.
OCC1CN(C2CCC2)CC12CCN(Cc1ccc(F)cc1)CC2 (stereo not drawn)	13µM
COc1cccc(-c2cc(-c3c(C)noc3C)c3cncn3c2)c1OC	.
COC(=O)[C@H](Cc1ccc(OC)cc1)NC(=O)[C@@H]1CN(C(=O)NC(C)C)CCN1C(=O)c1cccs1	.
COc1cc(C2C(C(=O)Nc3ccccc3)=C(C)Nc3nc(SCc4ccccc4F)nn32)cc(OC)c1OC (stereo not drawn)	.
CCN(CC)CCNC(=O)C1CCN(c2nn3cc(-c4ccc(F)cc4)nc3s2)CC1	.
Cc1ccccc1OCc1ccc(-c2nc(C#N)c(NCc3cccnc3)o2)o1	.
CN(Cc1cccc(C(F)(F)F)c1)C(=O)Cc1ccc(F)cc1	.
CC(C)NC(=O)N1CCC(c2nnc3n2CCNC3)CC1	.
Cc1ccc(C)c(Cn2c(=O)n(Cc3ccc4c(c3)OCO4)c(=O)c3oc4ccccc4c32)c1	.
O=C(NCc1ccc(F)cc1)c1nc(-c2cccc(C(F)(F)F)c2)c2cnccn12	2.5µM
CC(=O)Nc1ccc(NC(=O)c2ccc3c(c2)CCN3S(=O)(=O)c2ccc(Cl)cc2)cc1	.
